# Results from PubChem BioAssay (NCI).
# Compounds without any hit were thinned out: in the full panel of roughly 79,000, 15% have a hit. A number with no mark means an inactive call. Calls of active or inactive are those of the source. No stated cut-off is given here; in the data, active means growth inhibition above about 70%; inactive means the rest.
# How the values were obtained:
# [1] = NCI Yeast Anticancer Drug Screen. Data for the rad50 strain (AID 155);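 further: 0% = growth of vehicle-only cultures of the same strain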; conditions: S. cerevisiae rad50 strain growth inhibition, active compounds read high
# Method in brief: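 Genetically altered yeast (DNA repair pathway); compound treatment; growth inhibition vs vehicle ctrl.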
# [2] = NCI Yeast Anticancer Drug Screen. Data for the mec2-1 strain (AID 157); conditions: S. cerevisiae mec2-1 strain, active compounds read high
# Method in brief: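 Yeast mec2-1 mutant treated with compound. Readout: growth inhibition vs vehicle controls.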
# [3] = NCI Yeast Anticancer Drug Screen. Data for the sgs1 mgt1 strain (AID 161);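 further: 0% = growth of cultures given vehicle only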; conditions: S. cerevisiae sgs1 mgt1 strain, active compounds read high
# Method in brief: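 Inhibition of yeast growth, normalised to vehicle-treated controls, is reported for a strain bearing genetic alterations in DNA damage repair.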
# [4] = NCI Yeast Anticancer Drug Screen. Data for the cln2 rad14 strain (AID 165);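 further: 0% = growth equal to vehicle treated cultures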; conditions: S. cerevisiae cln2 rad14 strain, active compounds read high
# Method in brief: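 cln2 rad14 yeast strain; compound exposure; growth inhibition read vs vehicle controls.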
# [5] = NCI Yeast Anticancer Drug Screen. Data for the bub3 strain (AID 167); conditions: S. cerevisiae bub3 mutant strain, active compounds read high
# Method in brief: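 Yeast carrying a defined mutation is treated with each compound, and growth is compared with that of vehicle-exposed cells to give inhibition.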
# [6] = NCI Yeast Anticancer Drug Screen. Data for the mlh1 rad18 strain (AID 175); conditions: S. cerevisiae mlh1 rad18 strain growth inhibition, active compounds read high
# Method in brief: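 Yeast w/ defined DNA-repair lesions; compound exposure; growth vs vehicle controls → % inhibition.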
# [7] = at 5.0 µM (retest, dose inferred, filed as 0.5)
# [8] = at 50.0 µM (retest, dose inferred, filed as 5.0)
Structure (SMILES),"growth inhibition [1, 7]","growth inhibition [1, 8]",growth inhibition ([1]; at 50.0 µM),"growth inhibition [2, 7]","growth inhibition [2, 8]",growth inhibition ([2]; at 50.0 µM),"growth inhibition [3, 7]","growth inhibition [3, 8]",growth inhibition ([3]; at 50.0 µM),"growth inhibition [4, 7]","growth inhibition [4, 8]",growth inhibition ([4]; at 50.0 µM),"growth inhibition [5, 7]","growth inhibition [5, 8]",growth inhibition ([5]; at 50.0 µM),"growth inhibition [6, 7]","growth inhibition [6, 8]",growth inhibition ([6]; at 50.0 µM)
O=C(Nc1ccccc1)Oc1c(Cl)c(Cl)c(Cl)c(Cl)c1Cl,19%,98% (active),58.4%,13%,99% (active),45.8%,26%,99% (active),55.7%,3%,99% (active),-20.8%,-2%,99% (active),54.4%,6%,98% (active),68.7%
NC1CCCCC1N.O=S(=O)([O-])CCCN1CCN(CCO)CC1.O=S(=O)([O-])CCCN1CCN(CCO)CC1.[Pt+4],8%,98% (active),-8.45%,8%,99% (active),-9.95%,12%,98% (active),23.1%,44%,66%,-15.8%,-24%,97% (active),-2.7%,16%,98% (active),24.4%
Cc1ccc(N2C(=O)C(C)SC23C(=O)Nc2ccc(Cl)cc23)cc1 (centres undefined),-8%,99% (active),98.5% (active),9%,99% (active),98.8% (active),-3%,98% (active),37.4%,0%,98% (active),97.8% (active),-8%,98% (active),98.8% (active),1%,99% (active),89% (active)
CN(C)CCCNc1ccc2c(=O)n(CCN(C)C)c(=O)n3c4ccccc4c(=O)c1c23,42%,69%,71.7% (active),29%,33%,55%,28%,18%,26.2%,40%,24%,58.6%,61%,37%,40.9%,55%,61%,25.4%
COC(=O)C(C#N)=C(SC)SC,7%,99% (active),99.3% (active),4%,99% (active),98.2% (active),17%,99% (active),99.5% (active),-3%,98% (active),95.2% (active),1%,99% (active),98.9% (active),41%,99% (active),99.1% (active)
CC1(C(Cl)(Cl)Cl)C=CC(O)(C#CC2(O)C=CC(C)(C(Cl)(Cl)Cl)C=C2)C=C1 (centres undefined),94% (active),7%,94.5% (active),91% (active),98% (active),98.2% (active),81% (active),-7%,98.3% (active),87% (active),97% (active),95.7% (active),98% (active),97% (active),95.4% (active),93% (active),98% (active),97.8% (active)
Cc1ccc(S(=O)(=O)Nc2ccc3c(c2)C(=O)c2ccccc2-3)cc1,14%,90% (active),91.7% (active),6%,93% (active),91.4% (active),7%,95% (active),91.3% (active),-5%,89% (active),58.5%,6%,94% (active),93.7% (active),17%,94% (active),84.9% (active)
O=C(NCCCCCCNC(=O)n1cc(F)c(=O)[nH]c1=O)NCCCOCCOCCOCCOCCOCCOCCOCCOCCOCCOCCOCCOCCOCCOCCOCCOCCOCCOCCOCCOCCOCCCNC(=O)C(O)C(O)C(O)C(O)CO (centres undefined),6%,31%,42.2%,4%,60%,82% (active),23%,87% (active),76.8% (active),33%,8%,24.4%,11%,34%,-4.9%,7%,35%,-10.8%
CCc1ccccc1NC(=O)C1=C(C)NC(C)=C(C(=O)Nc2c(CC)cccc2CC)C1c1ccc2c(c1)OCO2 (centres undefined),30%,30%,89.5% (active),22%,22%,88.7% (active),29%,29%,89.3% (active),15%,15%,85.8% (active),24%,24%,90.3% (active),28%,28%,87.7% (active)
CCCCCCC(C)c1ccccc1O (centres undefined) (tested in a mixture with another compound),25%,96% (active),92.2% (active),24%,100% (active),94% (active),25%,100% (active),94% (active),25%,100% (active),93.6% (active),37%,99% (active),93% (active),38%,99% (active),92.2% (active)
COc1ccc(-n2c(=O)c3[nH]c(=S)[nH]c3n(-c3ccc(OC)cc3)c2=S)cc1,21%,25%,25.5%,1%,16%,44%,7%,23%,-47.7%,3%,25%,-1%,-44%,13%,-41.8%,14%,19%,-29.9%
COC(=O)c1ccccc1N=NN(C)CC1OC2OC(C)(C)OC2C1OC (centres undefined),10%,69%,71.2% (active),17%,27%,43.2%,1%,36%,74.1% (active),-3%,20%,-0.8%,0%,44%,32.6%,4%,61%,88% (active)
Nc1c(F)cccc1F,-2%,8%,-16.3%,2%,0%,11.6%,-3%,1%,-5.95%,2%,-6%,20.4%,2%,7%,-1.15%,0%,3%,-8.3%
